The results in this text go back to PubChem BioAssay (EPA / NIEHS).

Assay [1] addresses human Vitamin D Receptor (VDR), VDR (gene 7421) (UniProt P11473). As to the kind of experiment: ATG_VDR_TRANS: Attagene TRANS-FACTORIAL HepG2 Assay for human Vitamin D Receptor (VDR) (AID 2283022; active means hit-call score of the fitted dose curve at least 0.9, where 1 is the maximum). Summed up:
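Steps: transfect HepG2 with GAL4-UAS-driven reporter constructs; dose compounds 24 h; isolate RNA, reverse-transcribe, PCR-amplify with 6-FAM-labelled primer extension and HpaI digestion; quantify fragments by capillary electrophoresis relative to DMSO.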

A short description of assay [2]: BSK_3C_SRB: Viability Assessment in the BioMAP Diversity Plus: 3C Assay (AID 2283023).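 Further: fitted both ways against DMSO so a hit may be signal rise or drop.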 The note with it: primary human endothelial cells (HUVEC). Summed up: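 Absorbance at 560 nm of sulforhodamine B-stained (0.1%) total protein served as a cytotoxicity readout in human umbilical vein endothelial cells, 24 h after chemical treatment. Signal was fitted bidirectionally relative to DMSO.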

Read-out in assay [3]: Matrix Metallopeptidase 1 (MMP1), MMP1 (gene 4312)
As to the kind of experiment: BSK_BE3C_MMP1: BioMAP Diversity Plus: BE3C Assay for Matrix Metallopeptidase 1 (MMP1) Biomarker Activity (AID 2283024). To be noted: primary human bronchial epithelial cells; actives raise or lower the signal. The gist of the method: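 ELISA measurement of MMP-1 after 24 h compound exposure of primary human bronchial epithelial cells. Changes in either direction fitted relative to DMSO; parallel SRB staining checked overt cytotoxicity.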

The nature of assay [4]: BSK_3C_Vis: BioMAP Diversity Plus: 3C Assay for Morphology Visualization (AID 2283025).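 Further: fitted both ways so gain or loss versus DMSO counts.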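 On AC50: light microscopy image of cell morphology used as background control.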 The note with it: primary human endothelial cells (HUVEC). The gist of the method: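 Light-microscopy visualization of HUVEC cultures at 24 h post-treatment, with DMSO as baseline for bidirectional fitting.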
Read-out in assay [5]: Pselectin, SELP (gene 6403)
Briefly: BSK_4H_Pselectin: BioMAP Diversity Plus: 4H Assay for Pselectin Biomarker Activity (AID 2283026). To be noted: primary human endothelial cells (HUVEC); actives raise or lower the signal. The gist of the method:
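ELISA of surface P-selectin on HUVEC, 24 h after dosing, with parallel SRB staining (0.1% after 10% TCA fixation, 560 nm) for overt cytotoxicity. Activity fitted in both directions relative to DMSO.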

Assay [6] can be described thus: BSK_4H_SRB: Viability Assessment in the BioMAP Diversity Plus: 4H Assay (AID 2283027).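 Further: cells exposed to compound for 24 h before staining.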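 On AC50: curves fitted both ways versus DMSO so AC50 may be loss or gain.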 To be noted: primary human endothelial cells (HUVEC). The gist of the method:
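Cytotoxicity readout: sulforhodamine B (0.1%) staining of total protein after 10% TCA fixation, measured at 560 nm in human umbilical vein endothelium at 24 h. DMSO set the baseline; fitting was bidirectional.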

Assay [7] is described as follows: BSK_BE3C_SRB: Viability Assessment in the BioMAP Diversity Plus: BE3C Assay (AID 2283028).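 On AC50: fitted both ways so AC50 may mark signal gain or loss versus DMSO.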 To be noted: primary human bronchial epithelial cells. Summed up:
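Cells (human bronchial epithelial, primary) are treated with chemicals, and after 24 h the parallel cultures are fixed in 10% TCA. These are then stained with 0.1% SRB and read at 560 nm. Gain or loss of signal is fitted relative to DMSO.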

Read-out in assay [8]: Thrombomodulin, THBD (gene 7056)
Briefly: BSK_3C_Thrombomodulin: BioMAP Diversity Plus: 3C Assay for Thrombomodulin Biomarker Activity (AID 2283029). The note with it: primary human endothelial cells (HUVEC); actives raise or lower the signal. The gist of the method:
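ELISA measurement of thrombomodulin on HUVEC surface 24 h after chemical dosing; activity fitted in both directions relative to DMSO vehicle.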

Read-out in assay [9]: Urokinase-type plasminogen activator receptor (uPAR), PLAUR (gene 5329)
As to the kind of experiment: BSK_4H_uPAR: BioMAP Diversity Plus: 4H Assay for Urokinase-type plasminogen activator receptor (uPAR) Biomarker Activity (AID 2283030). The note with it: primary human endothelial cells (HUVEC); actives raise or lower the signal. Summed up: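 Cell-surface uPAR ELISA signal, measured 24 h after dosing human umbilical vein endothelial cells, was analyzed with bidirectional fitting relative to DMSO. Parallel SRB staining of total protein tracked overt cytotoxicity.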

Read-out in assay [10]: Vascular endothelial growth factor receptor 2 (Homo sapiens) (UniProt P35968)
Briefly: BSK_4H_VEGFRII: BioMAP Diversity Plus: 4H Assay for Vascular endothelial growth factor receptor 2 (VEGFR2) Biomarker Activity (AID 2283031). The note with it: primary human endothelial cells (HUVEC); actives raise or lower the signal. Summed up:
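ELISA read-out of VEGFRII in primary human umbilical vein endothelium, taken 24 h after chemical treatment. Responses are expressed relative to DMSO, with bidirectional fitting.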

Read-out in assay [11]: Vascular cell adhesion molecule 1 (VCAM1), VCAM1 (gene 7412)
Briefly: BSK_4H_VCAM1: BioMAP Diversity Plus: 4H Assay for Vascular cell adhesion molecule 1 (VCAM1) Biomarker Activity (AID 2283033).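 On outcome: cell-surface VCAM-1 protein measured by ELISA.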 The note with it: primary human endothelial cells (HUVEC); actives raise or lower the signal. Summed up: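 VCAM-1 ELISA read 24 h after chemical dosing of HUVEC in the BioMAP 4H system, with gain or loss of signal fitted relative to DMSO. Parallel SRB staining (560 nm) checked overt cytotoxicity.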

Read-out in assay [12]: Interferon-gamma inducible Protein 10 (IP10), CXCL10 (gene 3627)
Briefly: BSK_BE3C_IP10: BioMAP Diversity Plus: BE3C Assay for Interferon-gamma inducible Protein 10 (IP10) Biomarker Activity (AID 2283034). To be noted: primary human bronchial epithelial cells; actives raise or lower the signal. The gist of the method:
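IP-10 quantified by ELISA in human primary bronchial epithelial cell cultures at 24 hours post-dosing. Gain or loss of signal fitted relative to DMSO; parallel SRB staining assessed overt cytotoxicity.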

Read-out in assay [13]: Monokine induced gamma interferon (MIG), CXCL9 (gene 4283)
As to the kind of experiment: BSK_BE3C_MIG: BioMAP Diversity Plus: BE3C Assay for Monokine induced gamma interferon (MIG) Biomarker Activity (AID 2283035). To be noted: primary human bronchial epithelial cells; actives raise or lower the signal. Summed up: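 hu bronchial epithelial 1° cells, 24 h cpd; MIG by ELISA; bidirectional fit, DMSO = baseline.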

Read-out in assay [14]: Transforming growth factor beta 1 (TGFb1), TGFB1 (gene 7040)
Briefly: BSK_BE3C_TGFb1: BioMAP Diversity Plus: BE3C Assay for Transforming growth factor beta 1 (TGFb1) Biomarker Activity (AID 2283036;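 on outcome: TGF-b1 protein level measured by ELISA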). The note with it: primary human bronchial epithelial cells; actives raise or lower the signal. Summed up:
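ELISA readout of TGF-b1 from human lung bronchial epithelial primary cells, taken 24 h post-treatment. Gain or loss of signal fitted relative to DMSO baseline, with parallel SRB staining for overt cytotoxicity.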

Read-out in assay [15]: Plasminogen activator inhibitor-1 (PAI1), SERPINE1 (gene 5054)
As to the kind of experiment: BSK_BE3C_PAI1: BioMAP Diversity Plus: BE3C Assay for Plasminogen activator inhibitor-1 (PAI1) Biomarker Activity (AID 2283037). To be noted: primary human bronchial epithelial cells; actives raise or lower the signal. The gist of the method: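 PAI-1 was measured by ELISA in human primary bronchial epithelial cultures 24 h after chemical dosing, with cytotoxicity checked by SRB total-protein staining in parallel cultures. Activity was fitted in both directions relative to DMSO.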

Read-out in assay [16]: urokinase plasminogen activator (uPA), PLAU (gene 5328)
Briefly: BSK_BE3C_uPA: BioMAP Diversity Plus: BE3C Assay for urokinase plasminogen activator (uPA) Biomarker Activity (AID 2283038).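 On outcome: uPA protein level quantified by ELISA in cell cultures; uPA read one day after compound addition.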 To be noted: primary human bronchial epithelial cells; actives raise or lower the signal. The gist of the method: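 Bronchial epithelial cells (human, primary); chemical 24 h; uPA by ELISA; bidirectional fit vs DMSO. SRB (0.1%, after 10% TCA fixation, 560 nm) in parallel cultures for cytotoxicity.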

Read-out in assay [17]: Urokinase-type plasminogen activator receptor (uPAR), PLAUR (gene 5329)
Briefly: BSK_BE3C_uPAR: BioMAP Diversity Plus: BE3C Assay for Urokinase-type plasminogen activator receptor (uPAR) Biomarker Activity (AID 2283039).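 On outcome: cells exposed to compound for one day before measurement.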 The note with it: primary human bronchial epithelial cells; actives raise or lower the signal. Summed up:
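uPAR levels were measured by ELISA after 24 h compound treatment of primary human bronchial epithelial cells, fitted in both directions relative to DMSO. Parallel SRB staining served as the cytotoxicity read-out.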

Read-out in assay [18]: Interleukin-6 (IL6), IL6 (gene 3569)
Briefly: BSK_CASM3C_IL6: BioMAP Diversity Plus: CASM3C Assay for Interleukin-6 (IL6) Biomarker Activity for (AID 2283040). To be noted: primary human coronary artery smooth muscle cells; actives raise or lower the signal.

Read-out in assay [19]: Human Leukocyte Antigen - DR isotype (HLADR), HLA-DRA (gene 3122)
Briefly: BSK_BE3C_HLADR: BioMAP Diversity Plus: BE3C Assay for Human Leukocyte Antigen - DR isotype (HLADR) Biomarker Activity (AID 2283032). To be noted: primary human bronchial epithelial cells; actives raise or lower the signal. Summed up: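 Cell-surface HLA-DR ELISA readout at 24 h after dosing in the BE3C primary human lung bronchial epithelial system; gain or loss of signal against DMSO, with parallel sulforhodamine B staining of total protein for overt cytotoxicity.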

Read-out in assay [20]: Tissue plasminogen activator (tPA), PLAT (gene 5327)
As to the kind of experiment: BSK_BE3C_tPA: BioMAP Diversity Plus: BE3C Assay for Tissue plasminogen activator (tPA) Biomarker Activity (AID 2283041).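 On outcome: tPA level quantified by ELISA one day after compound addition.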 The note with it: primary human bronchial epithelial cells; actives raise or lower the signal. Summed up:
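tPA measured by ELISA 24 h after dosing human primary bronchial epithelial cells (BE3C system). Changes in either direction were fitted against DMSO. Parallel cultures were stained with SRB to flag overt cytotoxicity.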

Results filed as inconclusive are left out. Active and inactive are the calls of the source. How the source made its calls, unless noted: active means hit-call score of the fitted dose curve at least 0.9, where 1 is the maximum; inactive means score below 0.9.

human Vitamin D Receptor (VDR), VDR (gene 7421), sequence (P11473 whole entry, looked up, the tested form may be a part): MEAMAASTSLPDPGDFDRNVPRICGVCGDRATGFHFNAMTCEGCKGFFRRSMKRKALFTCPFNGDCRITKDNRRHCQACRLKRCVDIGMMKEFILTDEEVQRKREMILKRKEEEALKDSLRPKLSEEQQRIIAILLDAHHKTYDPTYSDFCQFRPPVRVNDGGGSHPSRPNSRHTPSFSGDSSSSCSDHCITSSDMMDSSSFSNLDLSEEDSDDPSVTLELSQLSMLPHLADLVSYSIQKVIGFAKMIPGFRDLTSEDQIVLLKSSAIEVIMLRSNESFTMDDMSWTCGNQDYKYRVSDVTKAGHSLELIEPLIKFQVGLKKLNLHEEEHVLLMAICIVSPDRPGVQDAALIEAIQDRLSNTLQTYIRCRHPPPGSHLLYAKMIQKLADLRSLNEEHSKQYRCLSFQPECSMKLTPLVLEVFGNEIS

Usually AC50 stands for the concentration at which the activity in the assay is half-maximal. `NCc1cccc(C2CCN(C(=O)c3ccc(C#Cc4ccccc4F)o3)CC2)c1`: the outcome in assay [1] and in assay [10] was inactive. Moreover, the AC50 in assay [2] was 11 µM (active); in [3] it was 28.2 µM (active); in assay [4] it was 13.3 µM (active); in assay [5], 13.3 µM (active); in [6] it was 15.1 µM (active); in [7] it was 15.4 µM (active). For the same compound, the AC50 is 12.7 µM (active) in assay [8]; 23.2 µM (active) in [9]; 26.2 µM (active) in [11]; 12.4 µM (active) in [12]; 13.7 µM (active) in [13]; 13.1 µM (active) in assay [14]. Moreover, the AC50 in [15] is 13.8 µM (active); in assay [16] it was 7.93 µM (active); in [17], 11.8 µM (active); in assay [18], 33.9 µM (active).
`Clc1ccccc1C(c1ccccc1)(c1ccccc1)n1ccnc1`: the call in [1] and in [10] was inactive. Further, the AC50 in assay [2] is 11.9 µM (active); in assay [3], 11.8 µM (active); in assay [4] it was 14.5 µM (active); in assay [5], 8.64 µM (active); in [6] it was 24.9 µM (active); in assay [7], 8.78 µM (active). In addition, the AC50 in assay [8] was 8.39 µM (active); in [9] it was 18.3 µM (active); in [19], 8.22 µM (active); in [11], 33.5 µM (active); in assay [12], 10.7 µM (active); in [13], 9.5 µM (active). The AC50 in [14] was 6.45 µM (active); in assay [15] it was 7.59 µM (active); in assay [16], 9.81 µM (active); in assay [18] it was 31.9 µM (active).
As for `CCCCCCCCOc1ccc(C(=O)c2ccccc2)c(O)c1`, the result in assay [1], in assay [3], in assay [4], in assay [5], in assay [6] and in [7] was inactive. Further, the outcome in assay [9], in assay [10], in assay [19], in assay [11], in assay [12] and in assay [13] was inactive. For the same compound, the result in assay [14], in [15], in assay [16], in assay [17] and in [18] was inactive. Besides, the AC50 in assay [2] was 28.7 µM (active); in assay [8], 7.71 µM (active).
Turning to `CC(=O)N1CCN(c2ccc(OC[C@H]3CO[C@](Cn4ccnc4)(c4ccc(Cl)cc4Cl)O3)cc2)CC1`, the outcome in assay [1], in assay [3], in [7], in assay [8], in [10] and in assay [13] was inactive. For the same compound, the outcome in [14], in assay [15], in assay [16] and in [18] was inactive. The AC50 in assay [2] was 29.1 µM (active); in [4] it was 37.5 µM (active); in assay [5], 14.8 µM (active); in assay [6], 29.6 µM (active); in assay [9], 32.9 µM (active); in assay [11] it was 33.6 µM (active). For the same compound, the AC50 in [12] was 29.4 µM (active).
As to `Cc1oc2c(NC(=O)c3c(Cl)cccc3Cl)cccc2c1C(C)(C)O`, the result in [1], in [7], in assay [9], in [10], in [11] and in assay [12] was inactive. Further, the outcome in assay [13], in [14], in [15] and in assay [16] was inactive. Also, the AC50 in assay [2] is 25 µM (active); in assay [3], 14.3 µM (active); in assay [4], 20.7 µM (active); in assay [5], 13.2 µM (active); in [6] it was 15 µM (active); in assay [8], 11.8 µM (active). Also, the AC50 in [19] is 18.1 µM (active); in assay [18] it was 33.2 µM (active); in assay [20] it was 15.1 µM (active).
On to `Cc1ncc(CO)c(CO)c1O`, for which the outcome in assay [1], in assay [2], in [3], in assay [4], in [5] and in [6] was inactive. Besides, the outcome in assay [7], in assay [8], in [9], in assay [10], in assay [19] and in assay [11] was inactive. The outcome in assay [12], in [13], in assay [14], in [15], in assay [16] and in assay [18] was inactive. In addition, the outcome in [20] was inactive.
